# From the supplement of paper PMC8728848
# Only a selection was taken, and the strongest signals are over-represented in it overall.
# B1: PX9961A-pdi-456-24-456 (Parabacteroides distasonis) (protein)
# chain: KTSSTQLPTIDAISSVADLTNAVNGVYEQQATEVGSYGAEFTLLADLRSGDFQSISTVNHAGPMYRYQTGKNDEMVYSFYKLFYNSLARLNNVLAAAENLEGADVDILKGELYAMRALYHFDLARVFAKLPSTTDMNDLGIVLSTEVYPTDYIGTRATLQQTYDQILKDIETALPLLSKDKQTGHINYWGALAIRARAYLYLEKNKEALADCKEIIASSPYKLYTRDEYIGAWDKEGTNEAIFEILVTPNYNAQRNSIGYFTHASGYGECAATESFLEELAKHPGDIRTELFAKETDNGYDGTYPQKYKGRDGQIYVNNPKVVRLSEVYLIAAEAALKAGDTSAAAGYMNTLRKNRIENYTDVASITLDDILLERRLELFTEGHTAWDAWRNGKSVNNKFVGEVKPGDYRTIMAIPIGEITVSRGQLIQNPGY
# How the values were obtained:
# Experiment in all cases: glycan array binding signal (z-score within array); higher = stronger binding
# Conditions in all cases: glycan notation: IUPAC condensed, linker removed
# [1] = target: Fuc(a1-2)Gal(b1-3)GalNAc(b1-3)Gal(a1-4)Gal(b1-4)Glc
# Method in brief: (§1)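 Arrays were curated from the Consortium for Functional Glycomics database, 3228 in total, and kept only where the protein sequence was available. Binding is expressed as a within-array Z-score. This score was averaged across arrays of the same protein sequence at different concentrations or buffers and across linkers, and negative values can be read as non-binding.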
# [2] = target: Fuc(a1-2)Gal(b1-3)GlcNAc6S
# Method in brief: as §1
# [3] = target: Fuc(a1-2)Gal(b1-3)[Fuc(a1-4)]GlcNAc(b1-2)Man(a1-3)[Fuc(a1-2)Gal(b1-3)[Fuc(a1-4)]GlcNAc(b1-2)Man(a1-6)]Man(b1-4)GlcNAc(b1-4)[Fuc(a1-6)]GlcNAc(b1-4)[Fuc(a1-6)]GlcNAc
# Method in brief: as §1
# [4] = target: Fuc(a1-2)Gal(b1-4)GlcNAc(b1-3)Gal(b1-4)GlcNAc(b1-3)Gal(b1-4)GlcNAc
# Method in brief: as §1
# [5] = target: Fuc(a1-2)Gal6S(b1-4)Glc6S
# Method in brief: as §1
# Fuc(a1-2)[Gal(a1-3)]Gal = target: Fuc(a1-2)[Gal(a1-3)]Gal
# Method in brief: as §1
# [6] = target: Fuc(a1-2)[GalNAc(a1-3)]Gal(b1-4)[Fuc(a1-3)]GlcNAc(b1-3)GalNAc
# Method in brief: as §1
# [7] = target: Fuc(a1-3)[Gal3S(b1-4)]GlcNAc6S
# Method in brief: as §1
# Fuc(a1-4)GlcNAc = target: Fuc(a1-4)GlcNAc
# Method in brief: as §1
# [8] = target: Gal(a1-3)Gal(b1-4)GlcNAc(b1-2)Man(a1-3)[Gal(a1-3)Gal(b1-4)GlcNAc(b1-2)Man(a1-6)]Man(b1-4)GlcNAc(b1-4)GlcNAc
# Method in brief: as §1
# [9] = target: Gal(a1-3)Gal(b1-4)[Fuc(a1-3)]GlcNAc(b1-2)Man(a1-3)[Gal(a1-3)Gal(b1-4)[Fuc(a1-3)]GlcNAc(b1-2)Man(a1-6)]Man(b1-4)GlcNAc(b1-4)GlcNAc
# Method in brief: as §1
# Gal(a1-3)GalNAc = target: Gal(a1-3)GalNAc
# Method in brief: as §1
# [10] = target: Gal(a1-4)Gal(b1-4)GlcNAc(b1-2)Man(a1-3)[Gal(a1-4)Gal(b1-4)GlcNAc(b1-2)Man(a1-6)]Man(b1-4)GlcNAc(b1-4)GlcNAc
# Method in brief: as §1
# [11] = target: Gal(a1-4)Gal(b1-4)GlcNAc(b1-3)Gal(b1-4)Glc
# Method in brief: as §1
# [12] = target: Gal(b1-3)GlcNAc(b1-3)Gal(b1-4)GlcNAc(b1-2)[Gal(b1-3)GlcNAc(b1-3)Gal(b1-4)GlcNAc(b1-6)]Man(a1-6)[Gal(b1-3)GlcNAc(b1-3)Gal(b1-4)GlcNAc(b1-2)Man(a1-3)]Man(b1-4)GlcNAc(b1-4)[Fuc(a1-6)]GlcNAc
# Method in brief: as §1
# [13] = target: Gal(b1-4)GalNAc(b1-3)[Fuc(a1-2)]Gal(b1-4)GlcNAc
# Method in brief: as §1
# [14] = target: Gal(b1-4)GlcNAc(b1-2)[Gal(b1-4)GlcNAc(b1-6)]Man(a1-6)[Gal(b1-4)GlcNAc(b1-2)Man(a1-3)]Man(b1-4)GlcNAc(b1-4)[Fuc(a1-6)]GlcNAc
# Method in brief: as §1
# [15] = target: Gal(b1-4)GlcNAc(b1-3)Gal(b1-3)GalNAc
# Method in brief: as §1
# [16] = target: Gal(b1-4)GlcNAc(b1-3)Gal(b1-4)GlcNAc(b1-2)Man(a1-3)[Gal(b1-4)GlcNAc(b1-3)Gal(b1-4)GlcNAc(b1-2)Man(a1-6)]Man(b1-4)GlcNAc(b1-4)GlcNAc
# Method in brief: as §1
# [17] = target: Gal(b1-4)GlcNAc(b1-3)Gal(b1-4)GlcNAc(b1-2)Man(a1-3)[Gal(b1-4)GlcNAc(b1-3)Gal(b1-4)GlcNAc(b1-2)Man(a1-6)]Man(b1-4)GlcNAc(b1-4)[Fuc(a1-6)]GlcNAc
# Method in brief: as §1
# [18] = target: Gal(b1-4)GlcNAc(b1-3)Gal(b1-4)GlcNAc(b1-3)Gal(b1-4)GlcNAc(b1-2)[Gal(b1-4)GlcNAc(b1-3)Gal(b1-4)GlcNAc(b1-3)Gal(b1-4)GlcNAc(b1-6)]Man(a1-6)[Gal(b1-4)GlcNAc(b1-3)Gal(b1-4)GlcNAc(b1-3)Gal(b1-4)GlcNAc(b1-2)Man(a1-3)]Man(b1-4)GlcNAc(b1-4)[Fuc(a1-6)]GlcNAc
# Method in brief: as §1
# [19] = target: Gal(b1-4)GlcNAc(b1-3)Gal(b1-4)GlcNAc(b1-3)Gal(b1-4)GlcNAc(b1-3)Gal(b1-4)GlcNAc(b1-2)Man(a1-3)[Gal(b1-4)GlcNAc(b1-3)Gal(b1-4)GlcNAc(b1-3)Gal(b1-4)GlcNAc(b1-3)Gal(b1-4)GlcNAc(b1-2)Man(a1-6)]Man(b1-4)GlcNAc(b1-4)GlcNAc
# Method in brief: as §1
binder,measurement,setting,value
B1,glycan array binding signal (z-score),[1],-0.216
same,glycan array binding signal (z-score),[2],0.178
same,glycan array binding signal (z-score),[3],0.196
same,glycan array binding signal (z-score),[4],-0.148
same,glycan array binding signal (z-score),[5],-0.221
same,glycan array binding signal (z-score),Fuc(a1-2)[Gal(a1-3)]Gal,1.54
same,glycan array binding signal (z-score),[6],0.753
same,glycan array binding signal (z-score),[7],-0.41
same,glycan array binding signal (z-score),Fuc(a1-4)GlcNAc,7.24
same,glycan array binding signal (z-score),[8],0.21
same,glycan array binding signal (z-score),[9],0.63
same,glycan array binding signal (z-score),Gal(a1-3)GalNAc,-0.152
same,glycan array binding signal (z-score),[10],0.514
same,glycan array binding signal (z-score),[11],0.043
same,glycan array binding signal (z-score),[12],1.83
same,glycan array binding signal (z-score),[13],-0.317
same,glycan array binding signal (z-score),[14],2.12
same,glycan array binding signal (z-score),[15],-0.575
same,glycan array binding signal (z-score),[16],2.2
same,glycan array binding signal (z-score),[17],2.48
same,glycan array binding signal (z-score),[18],2.11
same,glycan array binding signal (z-score),[19],0.035
